The text below walks through data of PubChem BioAssay (NCATS).

Results filed as inconclusive are left out. Values without a mark were called inactive. The source made the active and inactive calls. Calls follow the shape of the dose curve; as a rule, active = well fitted inhibition curve with a large enough effect; inconclusive = small, poorly fitted or top-dose-only effect; inactive = no such curve, though single readings can be large or run the other way. Positions of bridges follow the written chain, without caps; N, C: chain ends. Non-standard residues stand in square brackets, D forms with d. Residues, ends and D or L forms follow the SMILES beside them. *: point of attachment. X1 = CCC(C)C(N)C1=NC(C(=O)*)CS1; dOrn = NCCC[C@@H](N)C(=O)O

The target in the first assay is Retinaldehyde dehydrogenase 3 (Homo sapiens) (UniProt P47895). Briefly: qHTS for Inhibitors of the Aldehyde Dehydrogenase Family (ALDH1A3) Primary screen (AID 2061315).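 Also: plate controls were DMSO vehicle for no effect and reference inhibitor for full effect.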 The conditions noted are these: ALDH inhibition qHTS; series mostly up to 56 µM; activity change, negative = inhibition: at the top concentration.
Regarding `CC[C@H](CO)Nc1nc(NCc2ccc(-c3ccccn3)cc2)c2ncn(C(C)C)c2n1`, the “activity change, negative = inhibition” value is -15.3%.

As to `CC1(NC(=O)c2ccc(C#Cc3cccc(F)c3)cn2)COC1`, the “activity change, negative = inhibition” value was -12.9%.

Regarding `O=C(O)c1cn(C2CC2)c2cc(N3C[C@@H]4C[C@H]3CN4)c(F)cc2c1=O`, the “activity change, negative = inhibition” value was 59.7%.

On to `CCCCNC(=O)[C@@H]1Cc2ccccc2N1C(=O)[C@@H](N)CC`, for which the “activity change, negative = inhibition” value was -24.1%.

For `CCOC(=O)C1=C(N)Oc2ccc(Cl)cc2C1C(C#N)C(=O)OCC` (stereo unspecified), the “activity change, negative = inhibition” value was -1.17%.

Regarding `Cn1cnc(-c2nccc3c(=O)[nH]c(OCCCC(F)(F)F)nc23)c1`, the “activity change, negative = inhibition” value was 11.7%.

With `C=CC(=O)N1CCN(C(=O)CNc2cc(-c3ccccc3Cl)c(Cl)cc2OC)CC1`, the “activity change, negative = inhibition” value was 0.358%.

Take `COC(=O)N1CCN(Cc2cccc(NC(=O)Nc3ccc(C)nc3)c2F)CC1`: the “activity change, negative = inhibition” value was -14.7%.

As for `COc1ccnc(CCc2nc3ncccc3[nH]2)c1`, the “activity change, negative = inhibition” value was -13.5%.

On to `COc1ccc(CCO[C@@H]2CCCC[C@H]2N2CC[C@@H](O)C2)cc1OC`, for which the “activity change, negative = inhibition” value is -17.9%.

Take `CC1(C)CCC2(C(=O)OC3OC(CO)C(O)C(O)C3O)CCC3(C)C(=CCC4C5(C)CCC(O)C(C)(C(=O)O)C5CCC43C)C2C1O` (stereo unspecified): the “activity change, negative = inhibition” value is 10% [at 16.9 µM].

With `Cn1cc(Nc2cnccc2C(=O)O)c2cccnc21`, the “activity change, negative = inhibition” value is 128%.

With `CCOC(=O)C1=C(N)Oc2ccc(Br)cc2C1C(C#N)C(=O)OCC` (stereo unspecified), the Potency entry is “inactive”.

Consider `COc1ccc(NC(=O)c2ccc(-c3ccc(C(N)=O)cc3C)cc2)cc1N1CCN(C)CC1`, for which the “activity change, negative = inhibition” value was 0.713%.

Consider `CC(C)(C)Nc1nc(Nc2ccc(C(N)=O)cc2)cc(N)c1C#N`, for which the “activity change, negative = inhibition” value was 12.6%.

The target of a further assay is Aldehyde dehydrogenase 1A1 (Homo sapiens) (UniProt P00352). Briefly: qHTS for Inhibitors of the Aldehyde Dehydrogenase Family (ALDH1A1) Confirmatory screens (AID 2061316). Also: nearly all actives have a fitted effect of over 65% in size. Also: potency is read from the fitted curve at half-maximal effect. As to activity change, negative = inhibition: % is scaled to controls: 0 for no effect and ±100 for the full control effect. The conditions noted are these: ALDH inhibition qHTS; series mostly up to 47.3 µM; activity change, negative = inhibition: at the top concentration.
Regarding `Cc1nnc(-c2sc(NC(=O)[C@H](C(C)C)n3c(=O)[nH]c4ccccc4c3=O)nc2C)o1`, the “activity change, negative = inhibition” value was -4.95%.

Regarding `CCCN(CCN1CCN(c2ccccc2OC)CC1)C1CCc2ncsc2C1` (stereo unspecified), the “activity change, negative = inhibition” value is 0.738%.

Take `CCC(C)C(N)C1=NC(C(=O)N[C@@H](CC(C)C)C(=O)N[C@H](CCC(=O)O)C(=O)N[C@H](C(=O)N[C@H]2CCCCNC(=O)[C@H](CC(N)=O)NC(=O)[C@@H](CC(=O)O)NC(=O)[C@H](Cc3cnc[nH]3)NC(=O)[C@@H](Cc3ccccc3)NC(=O)[C@H]([C@@H](C)CC)NC(=O)[C@@H](CCCN)NC2=O)[C@@H](C)CC)CS1` (stereo partly specified) (X1-L[dE]IK[dOrn]I[dF]H[dD]N; lactam 4-C): the Potency was 4 µM (active).

Regarding `O=C1CC(c2ccc([N+](=O)[O-])cc2)=NN1c1ccccc1`, the “activity change, negative = inhibition” value is -16.4%.

In the case of `O=C(O)c1cnn(-c2nc3cc(OC(F)(F)F)c(Cl)cc3[nH]2)c1`, the “activity change, negative = inhibition” value is -9.51%.

Take `C=CC(=O)Nc1cccc(Nc2nc(Nc3ccc(Oc4ccnc(C(=O)NC)c4)cc3)ncc2F)c1`: the result was inactive.

`CC(=O)Nc1sc2c(c1-c1nc3ccccc3s1)CNC2`: the Potency was 6.34 µM (active).

Regarding `O=C(Nc1ccccc1)N1CCN(Cc2ccc3ccccc3n2)CC1`, the “activity change, negative = inhibition” value is 3.15%.

As to `N[C@@H](CCNCc1ccc(Cl)cc1)C(=O)N1CCCCC1`, the “activity change, negative = inhibition” value is 2.92%.

As to `O=C(C1CCCCC1)N(CCN1CCN(c2ccccc2O)CC1)c1ccccn1`, the Potency was 11.3 µM (active).

As to `COc1ccc(-c2ccn(CC[C@](C)(C(=O)NO)S(C)(=O)=O)c(=O)c2)c(F)c1`, the Potency is 2.52 µM (active).

`COc1ccc(-c2cc3onc(-c4ccncc4)c3c(=O)n2C)cc1`: the “activity change, negative = inhibition” value is -15.9%.

In the case of `CC[C@H](CO)Nc1nc(NCc2ccc(-c3ccccn3)cc2)c2ncn(C(C)C)c2n1`, the “activity change, negative = inhibition” value was -0.95%.

Take `CC1(NC(=O)c2ccc(C#Cc3cccc(F)c3)cn2)COC1`: the “activity change, negative = inhibition” value was -13.2%.

`CN(C)c1ccc2c(c1)OC(N)=C(C#N)C2c1cccc(C(F)(F)F)c1` (stereo unspecified): the result was inactive.

Consider `O=C(O)c1cn(C2CC2)c2cc(N3C[C@@H]4C[C@H]3CN4)c(F)cc2c1=O`, for which the Potency is 31.8 µM (active).

As to `CCCCNC(=O)[C@@H]1Cc2ccccc2N1C(=O)[C@@H](N)CC`, the call was inactive.

As to `CCOC(=O)C1=C(N)Oc2ccc(Cl)cc2C1C(C#N)C(=O)OCC` (stereo unspecified), the “activity change, negative = inhibition” value is -18.5%.

With `Cn1cnc(-c2nccc3c(=O)[nH]c(OCCCC(F)(F)F)nc23)c1`, the “activity change, negative = inhibition” value was 1.86%.

As for `CCOC(=O)c1cccc(CNc2ccc(N(C)C(=O)Nc3ccccc3)cc2)c1`, the “activity change, negative = inhibition” value was -15.1%.

Take `COCCN(C(=O)c1cc(OC)c(OC)c(OC)c1)c1nc(-c2ccccc2)cs1`: the compound was called inactive.

For the compound `C=CC(=O)N1CCN(C(=O)CNc2cc(-c3ccccc3Cl)c(Cl)cc2OC)CC1`, the “activity change, negative = inhibition” value is -4.49%.

Turning to `COC(=O)N1CCN(Cc2cccc(NC(=O)Nc3ccc(C)nc3)c2F)CC1`, the “activity change, negative = inhibition” value is -7.57%.

For the compound `COc1ccnc(CCc2nc3ncccc3[nH]2)c1`, the outcome was inactive.

As to `COc1ccc(CCO[C@@H]2CCCC[C@H]2N2CC[C@@H](O)C2)cc1OC`, the “activity change, negative = inhibition” value is -18.2%.

Turning to `CC1(C)CCC2(C(=O)OC3OC(CO)C(O)C(O)C3O)CCC3(C)C(=CCC4C5(C)CCC(O)C(C)(C(=O)O)C5CCC43C)C2C1O` (stereo unspecified), the “activity change, negative = inhibition” value is -4.33% [at 16 µM].

Consider `O=C(CCCCCCC(=O)Nc1ccccc1)NO`, for which the “activity change, negative = inhibition” value was -12.8%.

With `Fc1ccc(N2CCN(CCC3OCCc4ccccc43)CC2)cc1` (stereo unspecified), the “activity change, negative = inhibition” value was -23.4%.

In the case of `COc1ccc(NC(=O)c2ccc(-c3ccc(C(N)=O)cc3C)cc2)cc1N1CCN(C)CC1`, the result was inactive.

For `CC(C)(C)Nc1nc(Nc2ccc(C(N)=O)cc2)cc(N)c1C#N`, the Potency is 14.2 µM (active).

As for `Cc1ccccc1C#Cc1ccc(CCC(=O)O)cc1`, the “activity change, negative = inhibition” value was -10.6%.
